Screens: PubChem BioAssay, National Center for Advancing Translational Sciences (NCATS)
Compounds with a hit are over-represented: about 9.2% of the library has one in this group of screens.
Rab9 prom act: Rab9 promoter activation; Potency, µM (top dose mostly 9.22 µM), hits mostly activators; hit rate 2.8% among 320,000; Huh7 Rab9 promoter-luciferase reporter, luminescence, 24 h; note: nearly all actives have a fitted effect of over 60% in size
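Rab9 promoter-driven luciferase in stably transfected Huh7 cells; 1500 cells/well rested 2 h, exposed to compound in DMSO for 24 h at 37 °C, 5% CO2. Luminescence read 10 min after adding luciferase reagent at ambient temperature.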
FLuc modulator: inhibits or activates purified firefly luciferase, miR-21 counter-screen; P08659; purified FLuc, Km substrates, luminescence inhibition; Potency, µM (top dose mostly 57.5 µM), actives largely listed as inhibitors; hit rate 6.9% among 360,000; AID 588342; note: nearly all actives have a fitted effect of over 55% in size
Target sequence (P08659 whole entry, looked up): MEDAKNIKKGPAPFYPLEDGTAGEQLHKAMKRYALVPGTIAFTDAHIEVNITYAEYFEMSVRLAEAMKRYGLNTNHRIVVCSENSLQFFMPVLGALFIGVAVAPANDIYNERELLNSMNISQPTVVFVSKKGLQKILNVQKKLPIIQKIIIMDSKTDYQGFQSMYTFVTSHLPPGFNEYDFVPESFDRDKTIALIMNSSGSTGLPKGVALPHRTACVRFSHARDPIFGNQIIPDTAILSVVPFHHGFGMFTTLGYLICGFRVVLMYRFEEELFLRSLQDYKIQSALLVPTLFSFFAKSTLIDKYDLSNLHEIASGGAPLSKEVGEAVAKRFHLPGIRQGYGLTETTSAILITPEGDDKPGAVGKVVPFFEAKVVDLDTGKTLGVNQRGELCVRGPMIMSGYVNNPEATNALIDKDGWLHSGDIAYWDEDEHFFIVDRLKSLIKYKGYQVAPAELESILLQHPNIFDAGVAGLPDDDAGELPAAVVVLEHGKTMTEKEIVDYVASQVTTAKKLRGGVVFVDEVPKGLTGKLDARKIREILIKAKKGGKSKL
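Purified P. pyralis luciferase, 10 nM final, with Km-level 10 uM D-luciferin and 10 uM ATP in 50 mM Tris acetate pH 7.5, 10 mM Mg acetate, 0.01% Tween-20, 0.05% BSA; 6-point qHTS titration about 60 µM downward; luminescence read.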
ELG1 genotox: genotoxicity induction in ELG1-luciferase HEK293T cells. AID 504466. hit rate 1.3% among 330,000. Potency, µM (highest dose often 46 µM), most hits filed as activators. HEK293T ELG1-luciferase reporter, luminescence, 16 h; note: nearly all actives have a fitted effect of over 60% in size
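Genotoxicity was scored as increased ELG1-luciferase reporter signal, measured by ONE-Glo luminescence (30 min, room temperature). Compound or vehicle exposure of the HEK293T reporter cells lasted 16 hr at 37°C.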
SMN2 splice up: increases expression of the SMN2 splice variant; hit rate 2.8% among 210,000; AID 1458; HEK293 SMN2-luciferase splicing reporter, luminescence, 30-36 h; Potency, µM (doses to about 46.1 µM), actives largely listed as activators; note: nearly all actives have a fitted effect of over 55% in size
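qHTS luciferase splicing reporter: luminescence rises when SMN2 exon 7 is included in transfected HEK293 cells. Compound exposure lasted 30-36 h at 37C, with 4.5 mM final sodium butyrate as control, followed by a ONE-Glo read.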
NPC1 prom act: NPC1 promoter activation; hit rate 2.4% among 320,000; Potency, µM (titrated, usually from 9.22 µM), usual class: activators; Huh7 NPC1 promoter luciferase reporter, 24 h; note: nearly all actives have a fitted effect of over 60% in size
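Huh7 reporter cells (NPC1 promoter driving luciferase) are dosed with compound for 24 h at 37 °C, 5% CO2; luciferase detection reagent is then added and luminescence measured after 10 min at ambient temperature.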
ELG1 repair inh: ELG1-dependent DNA repair inhibition; HEK293T ELG1-luciferase reporter, luminescence, 16 h; DNA damage induced by 5-fluorouridine; Potency, µM (doses to about 46.1 µM), most hits filed as inhibitors; hit rate 2.3% among 330,000; note: nearly all actives have a fitted effect of over 55% in size
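Quantitative HTS, concentration-response format. 2,000 cells/well co-treated with 5-fluorouridine and compound, 16 hr in 5% CO2 at 37 °C; ONE-Glo luminescence read after 30 min.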
ELG1 FLuc counter: luciferase inhibition in cell-free luciferin readout for ELG1 hits | shares compounds with ELG1 repair inh | cell-free firefly luciferase luminescence counter-screen, ViewLux | Potency, µM (highest dose often 46.1 µM), actives largely listed as inhibitors | hit rate 3% among 350 | AID 624247
ELG1 Luc conf: confirmation of human ELG1-dependent DNA repair inhibitors; shares compounds with ELG1 repair inh; HEK293T ELG1-luciferase levels, luminescence; cells co-treated with 5-fluorouridine; hit rate 68% among 670; AID 624248; Potency, µM (doses to about 46.1 µM), hits mostly inhibitors; note: nearly all actives have a fitted effect of over 55% in size
ELG1-Luc MMS: confirmation of human ELG1 repair inhibitors, MMS stimulated; Potency, µM (titrated, usually from 46.1 µM), actives largely listed as inhibitors; hit rate 53% among 670; HEK293T luciferase-tagged ELG1 level, MMS stimulated; shares compounds with ELG1 repair inh; note: nearly all actives have a fitted effect of over 60% in size
ELG1 5FU viab: confirmation of ELG1 repair inhibitors: viability with 5FU | shares compounds with ELG1 repair inh | cell viability with 5-FU, ELG1-dependent repair | Potency, µM (series often up to 46.1 µM), actives largely listed as cytotoxic | 670 tested, under 10 active;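 note: ELG1-luc HEK293T cells cotreated with 5-fluorouridine at 10 µM final; viability measured 16 h after compound addition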
ELG1 MMS viab: confirmation of ELG1 repair inhibitors: viability with MMS; shares compounds with ELG1 repair inh; Cell viability with MMS, ELG1-dependent DNA repair; Potency, µM (doses to about 46.1 µM), hits mostly cytotoxic; hit rate 33% among 670;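 note: ELG1-luc HEK293T cells co-treated with 10 µM MMS; viability read 16 h after compound addition; nearly all actives have a fitted effect of over 60% in size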
ELG1 unstim viab: counter-screen for ELG1 repair inhibitors: unstimulated cell viability. hit rate 8% among 900. shares compounds with ELG1 repair inh. cell viability counter-screen, unstimulated, luminescence. AID 624252. Potency, µM (doses to about 45.9 µM), usual class: cytotoxic;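 note: compound exposure lasted 16 hours before reading; nearly all actives have a fitted effect of over 55% in size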
FLuc enzyme: firefly luciferase inhibition counter-screen | shares compounds with ELG1 repair inh | purified firefly luciferase, luminescence counter-screen | Potency, µM (top dose mostly 57.5 µM), hits mostly inhibitors | hit rate 10% among 350 | AID 624253
Each line names hits and unclear results; the compound was inactive in the other large screens (follow-up assays come after a bar, where shown). Calls come from the whole dose curve; as a rule, active = well fitted curve in the direction sought with a large enough effect; inconclusive = small, poorly fitted or top-dose-only effect, or another doubt; inactive = no such curve, though single readings can be large; an effect the other way counts as inactive or inconclusive.

CC1(C)Cc2nc3nc(SCC(=O)NCCc4ccccc4)n(-c4ccccc4)c(=O)c3cc2CO1	ELG1 repair inh 4.6µM | ELG1 Luc conf inconclusive | ELG1-Luc MMS inactive | ELG1 5FU viab inconclusive | ELG1 MMS viab inactive | ELG1 unstim viab inconclusive
CC(C)C(=O)SCCCCCCC(=O)Nc1nc(-c2ccccc2)cs1	none (no result: Rab9 prom act, FLuc modulator, ELG1 genotox, SMN2 splice up, NPC1 prom act, ELG1 repair inh) | ELG1 unstim viab inactive
Cc1ccc(-c2nnc(SCC(=O)Nc3ccccc3F)o2)cc1	Rab9 prom act inconclusive, FLuc modulator inconclusive, ELG1 genotox 0.16µM, NPC1 prom act inconclusive, ELG1 repair inh inconclusive | ELG1 FLuc counter 8.9µM | ELG1 unstim viab inconclusive | FLuc enzyme 18µM
CCOc1ccc(C(C(=O)NC2CCCC2)N(C(=O)CNC(=O)c2ccco2)c2cccnc2)cc1 (stereo unspecified)	none (no result: SMN2 splice up)
CCOC(=O)CCCNC(=O)N1CCc2nc(-c3ccccc3)c3c(c2C1)CO[C@@H](C)C3	none (no result: Rab9 prom act, FLuc modulator, ELG1 genotox, NPC1 prom act, ELG1 repair inh)
S=c1[nH]nc(C2CCCCC2)n1/N=C/c1ccncc1	ELG1 repair inh 1.2µM | ELG1 Luc conf 2.5µM | ELG1-Luc MMS 11µM | ELG1 5FU viab inactive | ELG1 MMS viab inactive | ELG1 unstim viab inactive
CC(C)c1ccc(NC(=O)C2CCN(c3ncnc4c3nc3n4CCCCC3)CC2)cc1	ELG1 repair inh inconclusive (no result: SMN2 splice up)
COc1ccc(-c2cc3cc4c(cc3cn2)OCO4)cc1	ELG1 genotox 0.73µM, ELG1 repair inh inconclusive (no result: Rab9 prom act, FLuc modulator, SMN2 splice up, NPC1 prom act) | ELG1 FLuc counter inactive | ELG1 unstim viab inconclusive | FLuc enzyme 0.41µM
Cc1cnc(NC(=O)c2ccc(-c3ccc([N+](=O)[O-])cc3)o2)s1	none (no result: SMN2 splice up)
Cc1ccc(-c2nn3c(-c4ccccc4C)nnc3c3ccccc23)cc1	none (no result: Rab9 prom act, ELG1 genotox, NPC1 prom act, ELG1 repair inh)
CN1CCN(C(=O)CCN2C(=O)S/C(=C/c3ccc(Cl)cc3)C2=O)CC1	FLuc modulator inconclusive
COc1ccc(NS(=O)(=O)c2cccc(C(=O)OCC(=O)N3CCN(c4ccc(OC)cc4)CC3)c2)cc1	ELG1 genotox inconclusive, ELG1 repair inh 4.6µM (no result: SMN2 splice up) | ELG1 Luc conf inconclusive | ELG1-Luc MMS 7.9µM | ELG1 5FU viab inactive | ELG1 MMS viab 7.9µM | ELG1 unstim viab inconclusive
Cc1ccc(NC(=O)Cn2cnc3ccccc32)cc1C	ELG1 repair inh 4.6µM | ELG1 Luc conf inactive | ELG1-Luc MMS inconclusive | ELG1 5FU viab inactive | ELG1 MMS viab inconclusive | ELG1 unstim viab inconclusive
CC(C)c1nc(SCC(=O)Nc2c[nH]c(=O)[nH]c2=O)c2cnn(-c3ccccc3)c2n1	none
O=C(O)c1ccc(S(=O)(=O)N2CCC3(CC2)CC(=O)c2ccccc2O3)cc1	none (no result: SMN2 splice up)
Cn1cnc2c(F)c(Nc3ccc(Br)cc3Cl)c(C(=O)NOCCO)cc21	none (no result: Rab9 prom act, FLuc modulator, ELG1 genotox, SMN2 splice up, NPC1 prom act, ELG1 repair inh) | ELG1 unstim viab inactive
